From PubChem
Only some compounds are listed: those with a hit (about 3.4% of all), similar ones and a draw of the others.
TEAD-YAP inh – TEAD-YAP interaction inhibition. inhibition, % at 9.12 µM. HEK-TIYL cells, TEAD-Gal4/YAP UAS-luciferase luminescence. 1.4% of 640,000 active; in the data active means inhibition above about 32%
FBW7 act – human FBW7 E3 ligase activation, primary screen | Q969H0 | normalized activity (activation), % at 26.1 µM | 0.13% of 650,000 active | AlphaScreen FBW7–phospho-cyclin E peptide binding, activator screen; in the data active means normalized activity above about 1.9%;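 further: purified mutant Fbw7 with reduced substrate affinity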
GPR151 ag – activators of human GPR151 | activation, % at 11.2 µM | 1% of 650,000 active | AID 1508602 | PathHunter beta-arrestin GPR151 cells, luminescence; in the data active means activation above about 4.9%
Target sequence (Q8TDV0 whole entry, looked up): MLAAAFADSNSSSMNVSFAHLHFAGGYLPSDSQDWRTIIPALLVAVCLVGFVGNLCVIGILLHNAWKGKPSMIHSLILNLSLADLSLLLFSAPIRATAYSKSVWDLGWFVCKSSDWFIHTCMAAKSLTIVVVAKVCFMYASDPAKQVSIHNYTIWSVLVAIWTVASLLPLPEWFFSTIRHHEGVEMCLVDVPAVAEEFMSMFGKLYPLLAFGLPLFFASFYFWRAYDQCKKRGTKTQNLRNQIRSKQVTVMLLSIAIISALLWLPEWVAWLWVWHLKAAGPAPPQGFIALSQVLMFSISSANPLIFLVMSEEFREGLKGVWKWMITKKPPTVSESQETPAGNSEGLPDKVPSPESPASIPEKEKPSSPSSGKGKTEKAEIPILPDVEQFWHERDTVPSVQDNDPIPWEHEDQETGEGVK
MITF inh – inhibitors of human MITF; AID 1259374; AlphaScreen MITF homodimerization, bead proximity signal; 0.91% of 650,000 active; inhibition, % at 2.6 µM; in the data active means inhibition above about 50%
Each line names hits and unclear results; the compound was inactive in the other large screens; ! = not active in a repeat.

CC(=O)n1nc(NCc2ccccc2)nc1NCc1ccccc1	none
COc1ccc(CN2CCNC(=O)C2CC(=O)NCCCSC)c(OC)c1 (stereo unspecified)	none
Brc1ccccc1Cn1cnc2ccccc21	none
Cc1ccc2nc(SCC(=O)Nc3ncc(C)s3)c(C#N)cc2c1	FBW7 act 3.8
Cc1nc2cc(-c3ccccc3)nn2c(C)c1CCC(=O)O	TEAD-YAP inh 51
CCOc1cc(C=O)ccc1OCc1ccc(C(=O)OC)o1	none
CC(C)N(CCNc1nc(-c2ccc(C(=O)NC3CC3)cc2)nc2c1ncn2-c1ccsc1)C(C)C	TEAD-YAP inh 60
COc1ccccc1-n1c(SCC(=O)Nc2nc(C)cs2)nnc1-c1ccncc1	TEAD-YAP inh 51.2
O=C1c2ccccc2C(=O)c2c1nc1ccccn21	none
CCOC(=O)N1CCc2c(sc(NC(=O)c3ccc(N(C)C)cc3)c2C#N)C1	TEAD-YAP inh 49
Cc1ccc(OCC(=O)N/N=C/c2cc([N+](=O)[O-])cc([N+](=O)[O-])c2O)cc1	none
Cc1cc(N/N=C/c2ccc(O)c(C)c2O)nc(-c2ccccc2O)n1	TEAD-YAP inh 42
CSc1c(CC(=O)NC(C)(C)CO)n(C)c2ccccc12	none
CCN(CC(=O)N1CCC(Cc2ccccc2)CC1)S(=O)(=O)c1ccc(Cl)cc1	none
CC(=O)NNC(=O)c1cccc(Br)c1	none
O=C(Nc1cccc(O)c1)c1noc2c1CCc1ccccc1-2	TEAD-YAP inh 86.6
Clc1ccc(-n2ncc3c(N4CCCCC4)ncnc32)cc1	TEAD-YAP inh 96.0
COc1cc(C(=O)/C=C/c2ccc(OCC(N)=O)cc2)cc(OC)c1OC	FBW7 act 2.0
CCCCOC(=O)c1ccc(NC(=O)COc2ccc(Cl)cc2Cl)cc1	none
CN(C)c1ccc(C(O)Cc2nc3ccccc3n2C)cc1 (stereo unspecified)	TEAD-YAP inh 95.3
CCCNC1=C(N2CCCCC2)C(=O)c2ccccc2C1=O	TEAD-YAP inh 93.2
COc1ccc(COCC(O)CN2CCN(C(C)=O)CC2)cc1 (stereo unspecified)	none
C=CCn1c(-c2ccc(C)cc2)csc1=Nc1ccc(C)cc1	none
Cc1ccc(-c2cnc3ccc(N[C@H](CO)C(C)C)nn23)cc1	none
Cc1ccc(-c2csc(Nc3cccc(O)c3)n2)cc1	TEAD-YAP inh 74.2
CC(=O)Nc1c(C(=O)NCc2ccccc2)nnn1-c1ccccc1	none
Cc1ccc(-c2cnc(SCC(=O)N3CCCC3)n2C)cc1	TEAD-YAP inh 58
O=C(C[n+]1ccc2ccccc2c1)c1ccc2c(c1)OCCO2	none
O=C(Nc1ccc(Oc2ccccc2)cc1)c1ccc(F)c(S(=O)(=O)NC2CCCCC2)c1	TEAD-YAP inh 58
Cc1cc(C)cc(NS(=O)(=O)c2ccc3c(c2)OCCCO3)c1	none
COc1ccc(CC(=O)Nc2cc(-c3cnn(C)c3)ccn2)cc1	TEAD-YAP inh 43
CCCOC(=O)C1=C(C)NC2=C(C(=O)CCC2)C1c1cc(Br)c(O)c(OCC)c1 (stereo unspecified)	none
c1cnc(Nc2nc(Nc3ccc4c(c3)OCO4)c3[nH]cnc3n2)cn1	FBW7 act 20.0
O=C(Oc1ccc(N2C(=O)C=CC2=O)cc1)c1cccc2ccccc12	FBW7 act 1.9
C=CCN1C2=NCCCN2c2ccccc21	none
O=c1c(-c2ccc(O)cc2)coc2cc(O)cc(O)c12	TEAD-YAP inh 44!
CCOC(=O)C(=Cc1ccc(O)cc1)C(=O)OCC	none
COc1ccc(/C=C2\NC(=S)NC2=O)cc1C	none
CCOC(=O)C1=C(C)NC(C)=C(C(=O)OCC)C1c1ccc(O)c(O)c1	none
CC(O)c1ccc(Nc2nccc(-c3cccc(NS(C)(=O)=O)c3)n2)cc1 (stereo unspecified)	TEAD-YAP inh 76.5
O=C(NCCC1=CCCCC1)c1cccc(-n2c(=S)[nH]c3cc(Cl)ccc3c2=O)c1	none
CCCC(=O)Nc1sc2c(c1C(N)=O)CCN(C(=O)OCC)C2	TEAD-YAP inh 51.2
N#Cc1ccc(Oc2ccc(S(=O)(=O)N3CCOCC3)cc2[N+](=O)[O-])cc1	none
NC(=O)c1ccsc1NC(=O)/C=C/c1cccs1	TEAD-YAP inh 64
O=C(c1cnc(N2CCN(c3ncccn3)CC2)c2ccccc12)N1CCN(Cc2ccc3c(c2)OCO3)CC1	TEAD-YAP inh 60.8
O=C(COc1ccc(Cl)cc1Cl)Nc1ccccc1	TEAD-YAP inh 36
CCN1CCN(Cc2ccc(NC(=O)Nc3ccccc3)cc2)CC1	TEAD-YAP inh 52.3
